Laboratory results: PubChem BioAssay AID1159580 (chemical genetic matrix, 2015)
About 2,000 (36%) of roughly 5,500 compounds were called active. Another 18% or so got no clear call; they are omitted. Rule as the data show it: active = normalized growth mostly below about 0.91 (no sharp cut-off); inconclusive = no clear call, values can overlap the other calls; inactive = mostly above about 0.92. The list shows a part of the results.

Assay: chemical genetic growth profiling, strain panel (AID 1159580);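 also: tested at 20 µM; growth read once vehicle control cultures reached saturation at 30 °C; 1 = growth at the plate median or of vehicle wells; lower values mean less growth of the strain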
Conditions: S. cerevisiae deletion strains, growth OD
[1] = locus YHR030C, strain SLT2, active compounds read low
[2] = locus YHR079C, strain IRE1, active compounds read low
[3] = locus YJL095W, strain BCK1, active compounds read low
[4] = locus YJR066W, strain TOR1, active compounds read low
[5] = locus YLR113W, strain HOG1, active compounds read low
[6] = locus YNL183C, strain NPR1, active compounds read low
[7] = locus YOR231W, strain MKK1, active compounds read low
[8] = locus YPL256C, strain CLN2, active compounds read low

Measured: normalized growth

O=C1Nc2ccccc2/C1=N/N=C\c1cc(Br)cc(Br)c1O
inactive: locus YAR019C, strain CDC15, active compounds read low 0.947 | locus YBL105C, strain PKC1, active compounds read low 0.959 | locus YBR135W, strain CKS1, active compounds read low 0.964 | locus YBR136W, strain MEC1, active compounds read low 0.955 | locus YBR160W, strain CDC28, active compounds read low 0.959 | locus YDL017W, strain CDC7, active compounds read low 0.957 | locus YDL028C, strain MPS1, active compounds read low 0.95 | locus YDL101C, strain DUN1, active compounds read low 0.946 | locus YDL108W, strain KIN28, active compounds read low 0.957 | locus YDL132W, strain cdc53, active compounds read low 0.944 | locus YDR052C, strain DBF4, active compounds read low 0.944 | locus YDR054C, strain cdc34, active compounds read low 0.916 | locus YDR226W, strain ADK1, active compounds read low 0.951 | locus YFL009W, strain cdc4, active compounds read low 0.945 | locus YFL029C, strain CAK1, active compounds read low 0.949 | locus YFR003C, strain YPI1, active compounds read low 0.947 | locus YFR028C, strain CDC14, active compounds read low 0.964 | locus YIL147C, strain SLN1, active compounds read low 0.948 | locus YJR016C, strain ILV3, active compounds read low 0.969 | locus YKL193C, strain SDS22, active compounds read low 0.937 | locus YMR001C, strain CDC5, active compounds read low 0.945 | locus YMR277W, strain FCP1, active compounds read low 0.959 | locus YNL161W, strain CBK1, active compounds read low 0.943 | locus YNL207W, strain RIO2, active compounds read low 0.957 | locus YNL222W, strain SSU72, active compounds read low 0.96 | locus YOL078W, strain AVO1, active compounds read low 0.937 | locus YOR329C, strain SCD5, active compounds read low 0.937 | locus YPL209C, strain IPL1, active compounds read low 0.967 | locus YPR025C, strain CCL1, active compounds read low 0.959 | locus YPR106W, strain ISR1, active compounds read low 0.943 | locus YPR111W, strain DBF20, active compounds read low 0.933 | strain TSCII, active compounds read low 0.951
active: locus YDL214C, strain PRR2, active compounds read low 0.231 | locus YDR477W, strain SNF1, active compounds read low 0.246 | locus YER123W, strain YCK3, active compounds read low 0.233 | locus YER133W, strain GLC7, active compounds read low 0.249 | locus YFR019W, strain FAB1, active compounds read low 0.396 | locus YGR040W, strain KSS1, active compounds read low 0.278 | locus YGR052W, strain FMP48, active compounds read low 0.132 | locus YGR092W, strain DBF2, active compounds read low 0.121 | [1] 0.128 | [2] 0.132 | locus YHR082C, strain KSP1, active compounds read low 0.124 | locus YHR205W, strain SCH9, active compounds read low 0.0116 | [3] 0.112 | locus YJL157C, strain FAR1, active compounds read low 0.147 | locus YJR066W, strain TOR1 (second series), active compounds read low 0.393 | [4] 0.114 | locus YKL048C, strain ELM1, active compounds read low 0.303 | locus YKL067W, strain YNK1, active compounds read low 0.194 | locus YKL101W, strain HSL1, active compounds read low 0.225 | locus YKL203C, strain TOR2, active compounds read low 0.209 | [5] 0.331 | locus YLR133W, strain CKI1, active compounds read low 0.134 | locus YLR403W, strain SFP1, active compounds read low 0.0728 | locus YML070W, strain DAK1, active compounds read low 0.259 | locus YMR205C, strain PFK2 (second series), active compounds read low 0.204 | locus YNL006W, strain LST8, active compounds read low 0.764 | locus YNL020C, strain ARK1, active compounds read low 0.114 | [6] 0.128 | locus YNL307C, strain MCK1 (second series), active compounds read low 0.128 | locus YOL136C, strain PFK27, active compounds read low 0.198 | locus YOR061W, strain CKA2, active compounds read low 0.105 | locus YOR119C, strain RIO1, active compounds read low 0.184 | [7] 0.139 | locus YPL031C, strain PHO85, active compounds read low 0.203 | locus YPL153C, strain RAD53, active compounds read low 0.196 | locus YPL204W, strain HRR25, active compounds read low 0.199 | [8] 0.313 | strain NNK1, active compounds read low 0.34

CC[C@]12C=CCN3CC[C@@]4(c5ccc(OC)cc5N(C)C4[C@@](O)(C(=O)OC)[C@@H]1OC(C)=O)[C@@H]32 (stereo not given in full)
inactive: locus YAL021C, strain ccr4, active compounds read low 1.01 | locus YAL026C, strain drs2, active compounds read low 0.993 | locus YAL030W, strain snc1, active compounds read low 1.02 | locus YBL061C, strain skt5, active compounds read low 1.01 | locus YBR009C, strain hhf1, active compounds read low 1.01 | locus YBR023C, strain chs3, active compounds read low 1.01 | locus YBR171W, strain sec66, active compounds read low 0.995 | locus YBR231C, strain swc5, active compounds read low 0.996 | locus YBR279W, strain paf1, active compounds read low 1 | locus YCL011C, strain gbp2, active compounds read low 1.02 | locus YCL016C, strain dcc1, active compounds read low 0.988 | locus YCL061C, strain MRC1, active compounds read low 1.01 | locus YCL069W, strain vba3, active compounds read low 1 | locus YCR088W, strain abp1, active compounds read low 1 | locus YDL005C, strain med2, active compounds read low 0.992 | locus YDL040C, strain nat1, active compounds read low 1.02 | locus YDR001C, strain nth1, active compounds read low 1.02 | locus YDR069C, strain doa4, active compounds read low 0.989 | locus YDR137W, strain rgp1, active compounds read low 0.949 | locus YDR159W, strain sac3, active compounds read low 1 | locus YDR195W, strain ref2 1.01 | locus YDR297W, strain sur2, active compounds read low 0.996 | locus YDR334W, strain swr1, active compounds read low 1.04 | locus YDR335W, strain msn5, active compounds read low 1.01 | locus YDR392W, strain spt3, active compounds read low 0.943 | locus YEL003W, strain gim4, active compounds read low 1 | locus YEL037C, strain rad23, active compounds read low 1 | locus YEL061C, strain CIN8 (second series), active compounds read low 1.02 | locus YER015W, strain faa2, active compounds read low 1.01 | locus YER016W, strain bim1, active compounds read low 0.993 | locus YER111C, strain swi4, active compounds read low 0.981 | locus YER155C, strain BEM2 (second series), active compounds read low 0.973 | locus YFR010W, strain ubp6, active compounds read low 1 | locus YGL167C, strain pmr1, active compounds read low 0.992 | locus YGL173C, strain kem1, active compounds read low 0.998 | locus YGL227W, strain vid30, active compounds read low 0.989 | locus YGL240W, strain doc1, active compounds read low 1 | locus YGL253W, strain hxk2, active compounds read low 1.03 | locus YHR013C, strain ard1, active compounds read low 0.966 | locus YHR027C, strain rpn1, active compounds read low 1.01 | [1] 0.912 | [2] 0.924 | locus YHR142W, strain chs7, active compounds read low 1.04 | locus YJL092W, strain hpr5, active compounds read low 1.01 | locus YJL095W, strain BCK1 (second series), active compounds read low 1 | [3] 0.983 | locus YJL115W, strain asf1, active compounds read low 0.999 | locus YJL129C, strain trk1, active compounds read low 1.02 | locus YJL154C, strain vps35, active compounds read low 0.992 | locus YJL164C, strain tpk1, active compounds read low 1.01 | locus YJL166W, strain qcr8, active compounds read low 1.01 | locus YJL187C, strain SWE1, active compounds read low 1 | [4] 0.909 | locus YKL160W, strain elf1, active compounds read low 0.995 | locus YKR026C, strain gcn3, active compounds read low 1.01 | locus YKR091W, strain srl3, active compounds read low 0.992 | locus YLL001W, strain dnm1, active compounds read low 0.997 | locus YLL026W, active compounds read low 0.992 | locus YLL041C, strain sdh2, active compounds read low 1.01 | locus YLR027C, strain aat2, active compounds read low 1.01 | [5] 0.942 | locus YLR221C, strain rsa3, active compounds read low 0.999 | locus YLR258W, strain gsy2, active compounds read low 1.01 | locus YLR262C, strain YPT6 (second series), active compounds read low 0.927 | locus YLR320W, strain mms22, active compounds read low 0.97 | locus YLR342W, strain FKS1, active compounds read low 0.965 | locus YLR357W, strain rsc2, active compounds read low 1.02 | locus YLR370C, strain arc18, active compounds read low 1.01 | locus YLR384C, strain iki3, active compounds read low 1.01 | locus YML120C, strain ndi1, active compounds read low 0.994 | locus YMR058W, strain fet3, active compounds read low 1.04 | locus YMR125W, strain sto1, active compounds read low 1.03 | locus YMR129W, active compounds read low 1 | locus YMR205C, strain PFK2, active compounds read low 1.01 | locus YMR231W, strain pep5, active compounds read low 0.993 | locus YNL071W, strain lat1, active compounds read low 0.985 | [6] 0.961 | locus YNL209W, strain ssb2, active compounds read low 1.01 | locus YNL248C, strain rpa49, active compounds read low 0.982 | locus YNL322C, strain KRE1 (second series), active compounds read low 0.987 | locus YNR049C, strain mso1, active compounds read low 1.01 | locus YOR001W, strain rrp6, active compounds read low 1.01 | locus YOR070C, strain gyp1, active compounds read low 1 | locus YOR080W, strain dia2, active compounds read low 1 | locus YOR083W, strain WHI5, active compounds read low 0.934 | locus YOR106W, strain vam3, active compounds read low 0.994 | [7] 0.928 | locus YOR265W, strain rbl2, active compounds read low 1.01 | locus YOR270C, strain vph1, active compounds read low 0.934 | locus YOR290C, strain snf2, active compounds read low 0.999 | locus YPL051W, strain arl3, active compounds read low 0.984 | locus YPL078C, strain atp4, active compounds read low 0.989 | locus YPL106C, strain sse1, active compounds read low 0.988 | locus YPL240C, strain hsp82, active compounds read low 1 | [8] 0.923
